Drawing on PubChem BioAssay, this text covers z-score and composite z-score for nine compounds.

The nature of experiment [1]: HepG2 liver cancer cell viability effects, profiling panel, resazurin fluorescence, 24 h, PK04 Diversity Set (AID 1172). Conditions: higher = more signal.
A short description of experiment [2]: basal S. cerevisiae growth modulation, no modifier, primary screen, OD600, strain BY4716, 24 h, basal condition (AID 1173). Conditions: OD600, 24 h, higher = more signal, called active from +8 up or from −8 down.
Experiment [3] is described as follows: MM1S myeloma cell viability, profiling panel, resazurin fluorescence, basal, 24 h, PK04 Diversity Set (AID 1174).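 Also: MM1S multiple myeloma cell line.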 To be noted: higher = more signal, called active from +8 up or from −8 down. A general note: The colour change of resazurin is a common sign of viable cells or microbes.
Experiment [4] concerns the target Dihydroorotate dehydrogenase (quinone), mitochondrial (Plasmodium falciparum (isolate 3D7)) (UniProt Q08210). The experiment is described as follows: PfDHODH enzyme inhibitors, primary screen, biochemical, C-terminal His tag, absorbance 600 nm (AID 1175).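 Also: recombinant parasite enzyme with a five histidine tag at its C terminus.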 To be noted: DCIP absorbance 600 nm, higher = more signal, called active from +8 up or from −8 down.
The nature of experiment [5]: P. aeruginosa biofilm formation inhibitors, primary screen, strain PAO1, LB-PBS medium, absorbance 600 nm (AID 1176). Conditions: P. aeruginosa PAO1 growth/biofilm, A600, 12 h; higher = more signal.
A short description of experiment [6]: S. cerevisiae RM11-1a growth modifiers, primary screen, strain RM11-1a, OD600, basal, 24 h (AID 1177).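 Also: cultures grown under basal conditions with no added stressor.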 To be noted: OD600, 24 h, higher = more signal, called active from +8 up or from −8 down.
Experiment [7] is described as follows: E. coli acrAB mutant growth effects, primary screen, E. coli filamentation inducers, strain DRC39, OD650, 24 h (AID 1178).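 Also: growth measured as culture turbidity by optical density at 650 nm.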 Conditions: higher = more signal, called active from +8 up or from −8 down.
A short description of experiment [8]: E. coli acrAB mutant growth effects, primary screen, E. coli filamentation inducers, strain DRC39, OD650, 48 h (AID 1179).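 Also: screen aims at cell division blockers that make cells filament.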 Conditions: E. coli DRC39 delta-acrAB growth, higher = more signal, called active from +8 up or from −8 down.
A short description of experiment [9]: RPMI8226 myeloma cell viability, profiling panel, resazurin fluorescence, basal, 24 h, PK04 Diversity Set (AID 1180).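 Also: RPMI8826 multiple myeloma cell line at 5000 cells per well.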 Conditions: higher = more signal.
The target of experiment [10] is E3 ubiquitin-protein ligase XIAP (Homo sapiens) (UniProt P98170). The experiment is described as follows: XIAP binders, primary screen, biophysical, small-molecule microarray, fluorescence 635 nm (AID 1181).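 Also: score merges 667 nm emission and signal to noise over triplicate slides.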 To be noted: small-molecule microarray binding, higher = more signal.
The test system of experiment [11] is XIP peptide (Xip251-270) binding. The experiment is described as follows: small-molecule binders of XIP peptide, primary screen, biochemical, small-molecule microarray, fluorescence 635/667 nm, 0.1 µg/mL protein (AID 1182). Conditions: fluorescent protein binding, 635 nm, higher = more signal, called active from +8 up or from −8 down.
Experiment [12] deals with XIP peptide (Xip251-270). The experiment is described as follows: small-molecule binders of XIP peptide, primary screen, biochemical, small-molecule microarray, fluorescence 635/667 nm, 0.5 µg/mL protein (AID 1183). To be noted: small-molecule microarray binding, fluorescence 635 nm; higher = more signal.
The nature of experiment [13]: Plasmodium falciparum growth inhibition, primary screen, strain 3D7, DAPI fluorescence, 100 nL (AID 1184).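 Also: parasites grown inside human red blood cells in medium with human serum.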 Conditions: P. falciparum 3D7 growth, 3 d, higher = more signal.
The target in experiment [14] is Homeobox protein Hox-A13 (Mus musculus) (UniProt Q62424). The experiment is described as follows: inhibitors of HoxA13-DNA binding, primary screen, biochemical, fluorescence polarization, labeled oligonucleotide (AID 1185). To be noted: 15 min, higher = more signal, called active from +8 up or from −8 down. (In general: In fluorescence polarisation assays a small probe gives low polarisation when free and higher when bound to something large.)

Experiment [15] can be described thus: inhibitors of hydroxyurea-induced Chk1 phosphorylation, primary screen, imaging, HeLa, phospho-Chk1 antibody, percent positive cells (AID 1186). Conditions: hydroxyurea-induced phospho-Chk1 immunofluorescence imaging, higher = more signal.
Experiment [16] is described as follows: inhibitors of hydroxyurea-induced Chk1 phosphorylation, primary screen, imaging, HeLa, phospho-Chk1 nuclear intensity (AID 1187). To be noted: hydroxyurea-induced phospho-Chk1 immunofluorescence imaging, higher = more signal.

The source made the active and inactive calls. Unless noted, no rule for the calls is given here.

Sequence of Dihydroorotate dehydrogenase (quinone), mitochondrial (Plasmodium falciparum (isolate 3D7)) (Q08210 whole entry, looked up): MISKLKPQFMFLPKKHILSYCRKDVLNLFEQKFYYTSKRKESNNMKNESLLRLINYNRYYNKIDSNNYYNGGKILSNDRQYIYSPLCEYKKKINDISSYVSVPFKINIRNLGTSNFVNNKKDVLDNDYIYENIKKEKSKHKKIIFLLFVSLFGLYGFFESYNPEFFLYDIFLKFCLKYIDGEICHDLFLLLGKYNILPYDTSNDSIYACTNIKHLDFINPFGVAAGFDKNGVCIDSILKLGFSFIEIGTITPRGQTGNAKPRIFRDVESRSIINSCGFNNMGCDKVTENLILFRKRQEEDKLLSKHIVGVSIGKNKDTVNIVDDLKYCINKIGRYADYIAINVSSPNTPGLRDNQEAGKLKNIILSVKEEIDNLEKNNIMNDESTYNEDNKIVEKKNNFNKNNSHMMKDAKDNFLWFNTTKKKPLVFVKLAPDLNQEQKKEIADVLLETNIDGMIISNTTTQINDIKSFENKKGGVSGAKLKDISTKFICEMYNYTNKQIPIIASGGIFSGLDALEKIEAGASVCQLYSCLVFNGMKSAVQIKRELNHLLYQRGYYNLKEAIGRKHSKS
Sequence of E3 ubiquitin-protein ligase XIAP (Homo sapiens) (P98170 whole entry, looked up): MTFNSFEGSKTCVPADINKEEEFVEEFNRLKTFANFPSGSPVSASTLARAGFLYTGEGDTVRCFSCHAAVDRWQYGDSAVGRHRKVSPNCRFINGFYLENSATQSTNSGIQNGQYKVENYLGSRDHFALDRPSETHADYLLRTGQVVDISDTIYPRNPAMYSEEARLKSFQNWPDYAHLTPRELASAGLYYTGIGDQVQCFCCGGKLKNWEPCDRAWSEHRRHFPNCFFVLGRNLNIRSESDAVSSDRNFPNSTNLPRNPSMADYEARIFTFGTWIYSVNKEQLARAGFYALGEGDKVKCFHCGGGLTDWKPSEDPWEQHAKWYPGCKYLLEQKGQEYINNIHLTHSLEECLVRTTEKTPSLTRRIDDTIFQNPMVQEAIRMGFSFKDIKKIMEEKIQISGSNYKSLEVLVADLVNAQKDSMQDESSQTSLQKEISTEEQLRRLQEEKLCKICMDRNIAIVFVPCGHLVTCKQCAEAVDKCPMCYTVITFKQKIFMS
Sequence of Homeobox protein Hox-A13 (Mus musculus) (Q62424 whole entry, looked up): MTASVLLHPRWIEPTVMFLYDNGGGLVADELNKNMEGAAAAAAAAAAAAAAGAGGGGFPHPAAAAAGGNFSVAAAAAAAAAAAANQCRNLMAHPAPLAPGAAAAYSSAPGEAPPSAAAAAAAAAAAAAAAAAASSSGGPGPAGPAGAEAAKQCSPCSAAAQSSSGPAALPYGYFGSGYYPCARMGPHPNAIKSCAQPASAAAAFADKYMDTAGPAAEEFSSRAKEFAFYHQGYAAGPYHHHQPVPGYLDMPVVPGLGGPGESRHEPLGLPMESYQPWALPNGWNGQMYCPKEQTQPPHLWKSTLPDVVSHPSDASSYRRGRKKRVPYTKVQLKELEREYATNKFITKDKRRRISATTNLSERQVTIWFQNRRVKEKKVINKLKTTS

`COC(=O)Cn1c(C(=O)N(C)C)cc2c1C[C@H]1CN(C(=O)c3ccccc3)[C@@](Cc3ccc(OC)cc3)(C(=O)OC)[C@@H]21`: the z-score in [1] is -0.708; in experiment [2] it was 1.15 (inactive); in [3] it was -0.667 (inactive); in experiment [5], -0.0424 (inactive); in experiment [6] it was 0.555 (inactive); in experiment [7] it was -0.552 (inactive). The z-score in [8] was -0.263 (inactive); in experiment [9] it was -0.876; in experiment [13], -1.62; in experiment [14], -5.22 (inactive); in [15], 0.0109 (inactive); in experiment [16], 0.295 (inactive). The composite z-score is 0.072 (inactive) in experiment [4], -0.158 in [10], 1.28 (inactive) in [11] and 0.59 in [12].
As for `C=CCN1C(=O)[C@]2(O[C@H](CCn3cc([C@H](O)c4ccccc4)nn3)[C@@H]([Si](C)(C)c3ccc(OC)cc3)[C@@H]2C)c2cc(N3C(=O)c4cccc5cccc3c45)ccc21`, the z-score in [1] is -1.1; in experiment [2], 0.0523 (inactive); in [3] it was -2.78 (inactive); in experiment [5], 1.69 (inactive); in experiment [6], 0.88 (inactive); in [7], 0.908 (inactive). Moreover, the z-score in experiment [8] is 0.591 (inactive); in experiment [9] it was -3.61; in [13] it was -2.75; in experiment [14], -3.64 (inactive); in [15] it was -0.65 (inactive); in experiment [16] it was -0.164 (inactive). The composite z-score in experiment [4] was 0.739 (inactive); in [10] it was 0.0435; in experiment [11] it was 0.767 (inactive); in experiment [12] it was 0.312.
With `CN(C)CCCC[C@@H]1NC(=O)[C@@H]2C[C@H](C(=O)NCc3ccc(F)cc3)[C@H](c3ccc(O)cc3)N2C1=O`, the z-score in experiment [1] is -0.188; in [2], 0.444 (inactive); in experiment [3], -0.0976 (inactive); in [5], 0.559 (inactive); in experiment [6] it was -0.605 (inactive); in [7], 0.012 (inactive). Further, the z-score in experiment [8] is 0.0344 (inactive); in experiment [9], -0.0587; in [13], -0.532; in experiment [14], -1.16 (inactive); in [15], 0.336 (inactive); in experiment [16] it was 0.142 (inactive). Further, the composite z-score was -1.14 (inactive) in experiment [4], -0.0448 in experiment [10], -0.23 (inactive) in experiment [11] and 0.886 in experiment [12].
For the compound `O=C1N(Cc2ccccc2)c2ccccc2[C@H]2OC(c3ccc(OCCCO)cc3)=N[C@@]12Cc1ccccc1`, the z-score in [1] was -1.46; in experiment [2], -0.084 (inactive); in [3] it was -3.4 (inactive); in experiment [5], 0.565 (inactive); in experiment [6], 2.15 (inactive); in experiment [7] it was 0.383 (inactive). Besides, the z-score in [8] was -0.362 (inactive); in experiment [9] it was -3.36; in [13] it was -2.41; in experiment [14], -2.4 (inactive); in [15], -0.335 (inactive); in experiment [16], -0.59 (inactive). Besides, the composite z-score was 0.983 (inactive) in experiment [4], 0.0297 in experiment [10], 0.447 (inactive) in [11] and 0.821 in [12].
In the case of `COC(=O)[C@]1(CO)N=C(c2ccc(OCCCO)cc2)O[C@@H]1c1ccccc1CN=[N+]=[N-]`, the z-score in experiment [1] is -0.318; in experiment [2], 0.443 (inactive); in [3], -0.529 (inactive); in experiment [5], -0.677 (inactive); in experiment [6], -0.299 (inactive); in [7] it was -0.246 (inactive). Also, the z-score was 0.321 (inactive) in [8]; -0.15 in experiment [9]; -0.217 in experiment [13]; -5 (inactive) in experiment [14]; -0.33 (inactive) in experiment [15]; -0.658 (inactive) in [16]. The composite z-score is 0.415 (inactive) in [4], -0.21 in experiment [10], 0.495 (inactive) in [11] and -0.116 in [12].
Take `C=CCC(OC(C)=O)[C@@H]1[C@@H](N(Cc2ccc(-c3ccccc3)cc2)C(=O)c2ccc(-c3ccccc3)cc2)c2cc(OCCCO)ccc2N1C(=O)c1ccc2ccccc2n1` (some centres undefined): the z-score in experiment [1] was 1.16; in [2], -0.599 (inactive); in experiment [3] it was 1.3 (inactive); in experiment [5], 0.149 (inactive); in experiment [6], -0.354 (inactive); in [7], 0.348 (inactive). Also, the z-score in [8] is 0.308 (inactive); in experiment [9], 1.13; in experiment [13], -0.273; in [14], -0.983 (inactive); in [15], 0.0922 (inactive); in experiment [16], 0.352 (inactive). In addition, the composite z-score in experiment [4] was -0.149 (inactive); in experiment [10], -0.0103; in experiment [11], -0.649 (inactive); in experiment [12], 0.119.
Turning to `COC(=O)C(CC#Cc1ccc2c(c1)[C@]1(C(=O)N2)[C@H](c2ccc(O)cc2)N2[C@H](c3ccccc3)[C@H](c3ccccc3)OC(=O)[C@H]2[C@@H]1C(=O)N1CCc2cc(OC)c(OC)cc2C1)C(=O)OC`, the z-score in experiment [1] was 0.445; in experiment [2] it was 0.954 (inactive); in experiment [3], -0.938 (inactive); in experiment [5], 0.573 (inactive); in [6] it was 1.58 (inactive); in experiment [7], -0.158 (inactive). Also, the z-score was -0.627 (inactive) in [8]; -4.12 in experiment [9]; -2.02 in [13]; -2.32 (inactive) in [14]; 0.323 (inactive) in experiment [15]; 0.0329 (inactive) in experiment [16]. Also, the composite z-score was -11.2 (active) in experiment [4], -0.117 in [10], 1.78 (inactive) in experiment [11] and 0.779 in experiment [12].
As for `COCCCNC(=O)[C@@]1(Sc2ccc(C)cc2)CC(=O)N(C2CCCCC2)[C@@H]1c1ccc(CO)cc1I`, the z-score is 0.5 in experiment [1]; -0.172 (inactive) in experiment [2]; -0.326 (inactive) in experiment [3]; 0.627 (inactive) in [5]; -1.09 (inactive) in [6]; 0.16 (inactive) in [7]. The z-score in [8] was 0.228 (inactive); in [9] it was -1.66; in [13] it was -1.39; in [14], -5.66 (inactive); in experiment [15], 0.46 (inactive); in experiment [16], 0.268 (inactive). Further, the composite z-score in experiment [4] is 0.335 (inactive); in experiment [10] it was -0.328; in experiment [11] it was -0.159 (inactive); in experiment [12], 0.736.
Regarding `CCCCN1CC=CC23O[C@@H]4/C=C\CCC(C)OC(=O)C4[C@H]2C(=O)N(C(C)CO)[C@@H]3C1=O` (some centres undefined), the z-score in [1] was 0.0172; in [2], -0.0298 (inactive); in experiment [3], -0.289 (inactive); in experiment [5] it was 0.301 (inactive); in experiment [6] it was 0.549 (inactive); in experiment [7] it was 0.659 (inactive). The z-score in experiment [8] was 0.606 (inactive); in experiment [9], -0.175; in experiment [13] it was 0.105; in experiment [14], -5.78 (inactive); in experiment [15], 0.479 (inactive); in experiment [16], 0.632 (inactive). The composite z-score is -0.216 (inactive) in experiment [4], 0.0785 in experiment [10], 1.02 (inactive) in [11] and -0.369 in experiment [12].
